This passage reports outcome and AC50 results from PubChem BioAssay (EPA / NIEHS).

A short description of assay [1]: TOX21_p53_BLA_p2_viability: Viability Assessment in the Tox21 HCT-116 p53 Agonism Beta-lactamase Assay, Phase 2 (AID 2283591).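 Also: actives lower the ATP signal meaning cytotoxicity.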 In outline: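 HCT116 p53-bla cells, 4000/well, dosed after 5 h plating (217-fold dilution of DMSO stocks) and incubated 16 h at 37C. Viability taken as cellular ATP by CellTiter-Glo luminescence after 30 min RT; signal loss marks cytotoxicity.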

Assay [2] deals with Cellular tumor antigen p53 (Homo sapiens) (UniProt P04637). As to the kind of experiment: TOX21_p53_BLA_p2_ratio: Tox21 HCT-116 p53 Agonism Beta-lactamase Assay, Ratio, Phase 2 (AID 2283592). Put shortly: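 Ratio endpoint: beta-lactamase cleavage of CCF4-AM, blue (460 nm) over green (530 nm). HCT116 reporter line; 16 h treatment, 37C; substrate 2 h RT.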
Assay [3] can be described thus: TOX21_p53_BLA_p3_viability: Viability Assessment in the Tox21 HCT-116 p53 Agonism Beta-lactamase Assay, Phase 3 (AID 2283593).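 Also: cells exposed to compound for 16 h before reading.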 In outline:
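HCT116 cells, 4000/well, dosed 5 h after plating by pin transfer (217-fold dilution from DMSO stock) and incubated 16 h at 37C, 5% CO2. Viability read as ATP luminescence with CellTiter-Glo after 30 min at room temperature.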

Assay [4] has as its target Cellular tumor antigen p53 (Homo sapiens) (UniProt P04637). The assay is described as follows: TOX21_p53_BLA_p3_ratio: Tox21 HCT-116 p53 Agonism Beta-lactamase Assay, Ratio, Phase 3 (AID 2283596). In outline:
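Cells were seeded at 4000/well, rested 5 h at 37C, then dosed with DMSO compound solutions (217-fold dilution) for 16 h. CCF4-AM substrate was loaded for 2 h at room temperature, and the 460/530 nm emission ratio was fitted for gain of signal versus DMSO.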

Assay [5] is described as follows: TOX21_p53_BLA_p4_viability: Viability Assessment in the Tox21 HCT-116 p53 Agonism Beta-lactamase Assay, Phase 4 (AID 2283597).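 Also: hits lower the luminescence signal meaning cytotoxicity.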 Put shortly:
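Cytotoxicity was inferred from loss of CellTiter-Glo luminescence. HCT116 cells had been dosed with compounds after 5 h plating, incubated 16 h at 37C and 5% CO2, and exposed to the CCF4-AM substrate for 2 h.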

Assay [6] concerns the target Cellular tumor antigen p53 (Homo sapiens) (UniProt P04637). As to the kind of experiment: TOX21_p53_BLA_p5_ratio: Tox21 HCT-116 p53 Agonism Beta-lactamase Assay, Ratio, Phase 5 (AID 2283599). Put shortly: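 HCT-116 p53-bla cells (4000/well) plated 5 h, dosed with compound (217-fold DMSO dilution) for 16 h at 37 C; CCF4-AM substrate 2 h at room temperature. Activity is the 460/530 nm emission ratio (405 nm excitation), fitted in gain-of-signal direction versus DMSO.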

The nature of assay [7]: TOX21_p53_BLA_p5_viability: Viability Assessment in the Tox21 HCT-116 p53 Agonism Beta-lactamase Assay, Phase 5 (AID 2283600). Put shortly: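 Luciferase-coupled ATP quantitation of cells treated for 16 h (37C, 5% CO2) with test chemicals delivered in DMSO via a 217-fold dilution; 4000 cells/well; reagent incubated 30 min at room temperature before luminescence reading.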

For assay [8], the target named is Cellular tumor antigen p53 (Homo sapiens) (UniProt P04637). As to the kind of experiment: TOX21_p53_BLA_p4_ratio: Tox21 HCT-116 p53 Agonism Beta-lactamase Assay, Ratio, Phase 4 (AID 2283601). Put shortly: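 HCT-116 p53 beta-lactamase reporter cells (4000/well) preincubated 5 h, then compound (217-fold dilution of DMSO stock) for 16 h at 37C. CCF4-AM substrate added 2 h at room temperature; 460/530 nm emission ratio fitted upward versus DMSO.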

Assay [9] in a line: CCTE_Harrill_HTTr_Viability_MCF7: CCTE's 6-hour Cell Viability Assessment for the High-Throughput Transcriptomics (HTTr) Platform, in MCF-7 cells cultured in DMEM + 10% fetal bovine serum, Harrill Lab (AID 2284010; active = hit-call score of the fitted dose curve at least 0.9, where 1 is the maximum; inactive = score below 0.9). Put shortly: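 PI exclusion, high-content imaging; 8-pt dilution series, 6 h exposure; bidirectional fit vs DMSO (neg. ctrl/baseline); gain of signal = loss of membrane integrity.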

The nature of assay [10]: CCTE_Harrill_HTTr_Apoptosis_MCF7: CCTE's 6-hour Apoptosis Assessment for the High-Throughput Transcriptomics (HTTr) Platform, in MCF-7 cells cultured in DMEM + 10% fetal bovine serum, Harrill Lab (AID 2284011; active = hit-call score of the fitted dose curve at least 0.9, where 1 is the maximum; inactive = score below 0.9). In outline: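 MCF-7 cells in DMEM + 10% fetal bovine serum were exposed to chemicals for 6 hours over an eight-point dilution series. Caspase-3/7 activation was imaged by high content imaging with CellEvent Caspase 3/7 Green; bidirectional fitting used DMSO as baseline.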

Assay [11] in a line: CCTE_Harrill_HTTr_CellCount_MCF7: CCTE's Cell Proliferation Assessment for the High-Throughput Transcriptomics (HTTr) Platform, Harrill Lab (AID 2284012).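 Also: count of Hoechst-stained nuclei per well by high-content imaging in MCF-7 cells; cells exposed to compound for six hours; intended direction is loss of nuclei count meaning fewer cells.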 Put shortly:
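Readout: Hoechst nuclear count by high-content imaging. MCF-7, 8-point dilution series, 6 h exposure. Bidirectional fit vs DMSO baseline.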

The target of assay [12] is PGR (gene 5241) (UniProt P06401). As to the kind of experiment: TOX21_PR_BLA_Followup_Agonist_ratio: Tox21 HEK293 Progesterone Receptor (PR) Agonism Beta-lactamase Follow-Up Assay, Ratio (AID 2283933). In outline:
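Read-out: ratio of cleaved (ch2) to uncleaved (ch1) beta-lactamase substrate fluorescence, gain-of-signal relative to DMSO baseline. Cells: PR-UAS-bla HEK293T, 2% charcoal-stripped FBS; compound exposure 16 hr, 37C; substrate 2 hr, RT.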

The target is the same in assay [13]. As to the kind of experiment: TOX21_PR_BLA_Followup_Antagonist_ratio: Tox21 HEK293 Progesterone Receptor (PR) Antagonism Beta-lactamase Follow-Up Assay, Ratio (AID 2283934). Put shortly: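 Read-out: blue/green beta-lactamase FRET ratio (cleaved ch2 over uncleaved ch1), fitted relative to DMSO baseline. Cells: PR-UAS-bla HEK293T, GAL4-UAS reporter, stimulated with 1 nM R5020 final; 16 hr compound exposure, 37C.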

Assay [14] in a line: TOX21_PR_BLA_Followup_Antagonist_viability: Viability Assessment in the Tox21 HEK293 Progesterone Receptor (PR) Antagonism Beta-lactamase Follow-Up Assay (AID 2283936).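 Also: cells exposed to compound with R5020 agonist for 16 h; hits lower the luminescence signal meaning cytotoxicity.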 In outline: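 PR-UAS-bla HEK293T cells in medium with 2% charcoal-stripped FBS were treated with compounds plus R5020 for 16 hr at 37C. After the beta-lactamase read, CellTiter-Glo was added to the same wells and luminescence read after 30 min at room temperature.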

For assay [15], the target named is PGR (gene 5241) (UniProt P06401). As to the kind of experiment: TOX21_PR_LUC_Followup_Agonist: Tox21 HEK293 Progesterone Receptor (PR) Agonism Luciferase Follow-Up Assay (AID 2283937; active = hit-call score of the fitted dose curve at least 0.9, where 1 is the maximum; inactive = score below 0.9). Put shortly:
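Luminescence read-out (ONE-Glo, 30 min at room temperature) of PR-driven luciferase in HEK293-PR-A-luc cells after 16 h compound exposure at 37C; gain of signal fitted relative to DMSO baseline.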

A short description of assay [16]: TOX21_PR_LUC_Followup_Antagonist_viability: Viability Assessment in the Tox21 HEK293 Progesterone Receptor (PR) Antagonism Luciferase Follow-Up Assay (AID 2283940). Put shortly:
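Read-out: CellTiter-Glo ATP luminescence, loss of signal taken as reduced viability. Cells: HEK293-PR-A-luc, 3,000/well, 5 h settling, then 16 h compound exposure at 37C, 0% CO2.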

Assay [17] in a line: TOX21_PR_LUC_Followup_Agonist_viability: Viability Assessment in the Tox21 HEK293 Progesterone Receptor (PR) Agonism Luciferase Follow-Up Assay (AID 2283941).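 Also: loss of signal means cytotoxicity so actives lower viability.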 Put shortly:
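Cytotoxicity counter-screen: ATP content by CellTiter-Glo luminescence, loss of signal = reduced viability. HEK293-PR-A-luc, 3,000 cells/well, compound exposure 16 h, 37C.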

SMILES strings stand for the structures. Records with an inconclusive call do not appear. Active and inactive are the calls of the source. The calls were made as follows, unless noted: active = hit-call score of the fitted dose curve at least 0.9, where 1 is the maximum; inconclusive = response in the unintended direction; inactive = score below 0.9.

Chain of PGR (gene 5241) (P06401 whole entry, looked up): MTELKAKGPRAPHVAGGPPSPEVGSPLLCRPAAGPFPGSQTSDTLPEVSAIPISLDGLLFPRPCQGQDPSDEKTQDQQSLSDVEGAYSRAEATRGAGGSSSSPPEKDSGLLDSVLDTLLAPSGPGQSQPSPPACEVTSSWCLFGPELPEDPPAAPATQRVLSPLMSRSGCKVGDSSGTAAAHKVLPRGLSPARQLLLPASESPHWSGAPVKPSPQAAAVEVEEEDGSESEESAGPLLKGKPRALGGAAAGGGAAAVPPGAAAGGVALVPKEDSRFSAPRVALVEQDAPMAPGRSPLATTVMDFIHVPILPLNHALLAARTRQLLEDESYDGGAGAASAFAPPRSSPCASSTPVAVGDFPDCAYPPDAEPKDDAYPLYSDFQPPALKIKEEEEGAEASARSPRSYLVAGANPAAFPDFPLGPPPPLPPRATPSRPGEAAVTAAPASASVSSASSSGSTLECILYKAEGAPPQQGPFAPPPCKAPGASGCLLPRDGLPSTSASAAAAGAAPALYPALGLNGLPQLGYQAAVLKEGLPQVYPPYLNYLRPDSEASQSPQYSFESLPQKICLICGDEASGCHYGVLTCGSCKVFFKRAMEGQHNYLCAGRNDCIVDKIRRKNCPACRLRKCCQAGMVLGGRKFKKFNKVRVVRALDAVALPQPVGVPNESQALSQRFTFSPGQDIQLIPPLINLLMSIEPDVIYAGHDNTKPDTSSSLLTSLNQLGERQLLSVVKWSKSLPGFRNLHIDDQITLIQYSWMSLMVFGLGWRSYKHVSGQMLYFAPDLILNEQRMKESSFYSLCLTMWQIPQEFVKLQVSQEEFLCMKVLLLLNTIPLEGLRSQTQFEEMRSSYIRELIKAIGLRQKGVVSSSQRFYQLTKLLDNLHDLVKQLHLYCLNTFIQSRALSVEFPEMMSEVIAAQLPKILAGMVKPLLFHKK
Chain of Cellular tumor antigen p53 (Homo sapiens) (P04637 whole entry, looked up): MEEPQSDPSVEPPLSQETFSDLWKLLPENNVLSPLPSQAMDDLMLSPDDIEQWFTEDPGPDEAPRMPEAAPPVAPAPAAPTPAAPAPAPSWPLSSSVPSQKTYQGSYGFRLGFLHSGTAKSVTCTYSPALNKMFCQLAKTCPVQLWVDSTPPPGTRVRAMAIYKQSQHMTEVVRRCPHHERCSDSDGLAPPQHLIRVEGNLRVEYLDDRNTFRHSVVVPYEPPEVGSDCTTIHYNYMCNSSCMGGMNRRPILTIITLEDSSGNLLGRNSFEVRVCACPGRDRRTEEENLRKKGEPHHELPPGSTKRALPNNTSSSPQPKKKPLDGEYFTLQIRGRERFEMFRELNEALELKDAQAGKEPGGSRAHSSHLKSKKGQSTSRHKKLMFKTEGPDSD

On to `CCCCCCCCCCCCN=C(N)N`, for which the compound was classed as inactive in assay [1], in [2], in [3], in assay [4], in assay [5] and in assay [6]. Besides, the call in assay [7], in assay [8], in assay [9], in assay [10] and in [11] was inactive.

In the case of `N#CCCSCCC#N`, the outcome in assay [1], in assay [2], in [3], in assay [4], in assay [5] and in assay [6] was inactive. Also, in [8], the outcome was inactive.

For the compound `CC(=O)O[C@H]1CC[C@@]2(C)C(=CC[C@@H]3[C@@H]2CC[C@]2(C)C(=O)CC[C@@H]32)C1`, the outcome in [1], in [2], in [3], in assay [4], in [5] and in [7] was inactive. Also, the outcome in assay [12], in assay [13], in assay [14], in assay [15], in assay [16] and in [17] was inactive.

Usually AC50 stands for the concentration at which the activity in the assay is half-maximal. Take `C[C@]12Cc3nonc3C[C@@H]1CC[C@@H]1[C@@H]2CC[C@@]2(C)[C@H]1CC[C@]2(C)O`: the outcome in assay [1], in assay [2], in assay [4], in [6], in assay [7] and in assay [8] was inactive. The outcome in assay [13], in [14] and in assay [17] was inactive. Further, the half-maximal activity concentration (AC50) is 25.7 µM (active) in assay [3], 23 µM (active) in [5], 6.11 µM (active) in assay [12] and 0.862 µM (active) in assay [15].
